Assay results as given in PMC4336329 (PLoS ONE, 2015).
Among all 310,000 compounds or so, about 14,000 (4.5%) showed an effect of 50% or more. The effect is printed as a negative number. The sample holds strong results, similar compounds and a random draw of the others, so the mix is not that of the screen.

biological target: human ether-à-go-go-related gene (hERG) potassium channel (human, UniProt Q12809); test: primary screen, population patch clamp on CHO cells stably expressing hERG; higher = less effect of the substance
Sequence (Q12809 whole entry, looked up): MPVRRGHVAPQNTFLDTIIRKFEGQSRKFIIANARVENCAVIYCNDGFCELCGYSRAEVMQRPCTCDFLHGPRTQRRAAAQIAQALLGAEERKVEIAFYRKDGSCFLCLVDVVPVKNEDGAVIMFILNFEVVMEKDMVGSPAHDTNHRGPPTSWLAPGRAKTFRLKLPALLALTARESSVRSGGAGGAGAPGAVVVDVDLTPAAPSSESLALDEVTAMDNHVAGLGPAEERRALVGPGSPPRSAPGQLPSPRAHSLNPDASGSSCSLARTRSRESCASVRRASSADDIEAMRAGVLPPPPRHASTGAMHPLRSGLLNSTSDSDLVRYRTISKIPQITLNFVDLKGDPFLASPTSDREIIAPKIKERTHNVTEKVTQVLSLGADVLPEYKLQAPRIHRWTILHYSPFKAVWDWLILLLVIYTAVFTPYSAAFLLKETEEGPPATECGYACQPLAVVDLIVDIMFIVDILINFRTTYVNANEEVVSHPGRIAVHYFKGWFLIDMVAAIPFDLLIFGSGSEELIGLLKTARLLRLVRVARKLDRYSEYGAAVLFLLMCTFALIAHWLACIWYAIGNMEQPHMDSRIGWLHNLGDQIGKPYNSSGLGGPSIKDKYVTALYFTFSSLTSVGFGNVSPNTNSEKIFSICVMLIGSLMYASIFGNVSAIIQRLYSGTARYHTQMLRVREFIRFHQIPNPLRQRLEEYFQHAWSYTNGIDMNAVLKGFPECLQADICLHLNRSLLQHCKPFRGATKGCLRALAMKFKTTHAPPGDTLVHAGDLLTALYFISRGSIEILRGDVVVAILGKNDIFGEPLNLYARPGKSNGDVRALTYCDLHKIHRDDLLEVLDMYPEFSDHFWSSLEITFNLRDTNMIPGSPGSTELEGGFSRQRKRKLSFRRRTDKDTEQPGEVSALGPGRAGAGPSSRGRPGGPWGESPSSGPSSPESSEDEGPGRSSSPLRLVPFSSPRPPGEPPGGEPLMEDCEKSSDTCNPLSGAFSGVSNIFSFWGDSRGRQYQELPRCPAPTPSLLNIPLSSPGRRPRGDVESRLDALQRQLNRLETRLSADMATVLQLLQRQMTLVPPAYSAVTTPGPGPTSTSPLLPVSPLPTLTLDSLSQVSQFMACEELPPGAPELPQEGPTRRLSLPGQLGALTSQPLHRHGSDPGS
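Further: peak tail current of the secondary pulse compared with the same well before compound.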

SMILES | hERG current change (%, negative = inhibition) at 10uM [%]
CN(C)c1ccc(NC(=O)c2cccc([N+](=O)[O-])c2)c2ccccc12 | -4.86
Cc1cc(NC(=O)CSc2ccc(Cl)cc2)no1 | -3.36
O=C(Nc1ccccc1F)C1CCCN(S(=O)(=O)c2ccccc2)C1 (stereo not drawn) | -10.3
O=C(COC(=O)c1cc([N+](=O)[O-])ccc1N1CCOCC1)c1ccc(F)cc1 | -55.9
CN(CCOc1ccccc1)C(=O)C1CCN(C(=O)c2ccc(Cl)cc2)CC1 | -47.9
Cc1ccc(C)c(OCC(=O)N2CCN(Cc3ccc4c(c3)OCO4)CC2)c1 | -23.3
COc1cccc(OC)c1CN1CCCC(C(=O)c2cccc(Cl)c2)C1 (stereo not drawn) | -69
Oc1ccccc1CNc1nc2ccccc2n1CCN1CCCCC1 | -2.31
Cc1ccc(CC(=O)NC2CCN(Cc3ccccc3)CC2)cc1 | -12.7
CCc1ccc(N2CC(O)(c3cccs3)[N+]3=C2SCCC3)cc1.[Br-] (stereo not drawn) | -70
O=C(CN1CCN(c2ccccn2)CC1)NCc1cccs1 | -26.2
COc1ccccc1NS(=O)(=O)c1ccc2oc(=S)[nH]c2c1 | 2.14
COc1cc(CC(=O)Oc2ccc3c(c2)OCO3)cc(OC)c1OC | -2.51
C/C(=N\NC(=O)c1ccco1)c1cc2ccccc2o1 | -9.09
O=C(Cn1nc(-c2ccccc2)ccc1=O)Nc1cccc(NC(=O)c2ccccn2)c1 | -0.657
CCOc1ncccc1C(=O)OCC(=O)Nc1cc(S(=O)(=O)N(CC)CC)ccc1C | -42.8
C=CCc1cc(OC)ccc1OCCOCCN1CCc2ccccc2C1.O=C(O)C(=O)O | -71
CCOc1ccc(CCNC(=O)CS(=O)Cc2nc(-c3ccccc3Cl)oc2C)cc1OCC (stereo not drawn) | -10.7
Cc1sc(NC(=O)CN2CCN(c3ccccn3)CC2)c(C#N)c1C | 2.51
C/C=C(/C)C(=O)O[C@@H]1c2c(ccc3ccc(=O)oc23)OC(C)(C)[C@@H]1OC(=O)/C(C)=C\C | -8.07
CCOC(=O)c1sc2nc(C)nc(NCc3ccc(Cl)cc3)c2c1C | -80.6
O=C1CCCC2=C1C(Cc1ccccc1)C1=C(CCCC1=O)O2 | -3.32
O=C(COc1ncnc2ccccc12)N1CCN(S(=O)(=O)c2ccc(Cl)cc2)CC1 | -9.26
c1ccc(Cn2nnnc2C(c2cccnc2)N2CCN(C3CCCCC3)CC2)cc1 (stereo not drawn) | -24.9
CCOc1ccccc1NC(=O)COc1cccc(-n2cnnn2)c1 | -27.2
O=C(CN1C(=O)C2CCCCC2C1=O)Nc1nc(-c2ccc(F)cc2)cs1 (stereo not drawn) | 5.21
O=C(COc1ccc(S(=O)(=O)N2CCOCC2)cc1)NCCc1ccccc1 | -13.4
